From PubChem BioAssay
This is a sample that favours compounds with a hit; in the whole collection about 1.8% have one here.
m5-HT2A agonist: agonists of mouse serotonin 5-HT2A receptor (HTR2A); P35363; CHO-K1 mHTR2A beta-arrestin complementation, luminescence; percent of 30 µM serotonin response; 360,000 compounds, 0.66% hits; AID 624169; activation, % at 7.6 µM;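 active = activation above a run cutoff, the mean activation of all tested compounds plus 3 SD, cut at about 14% in these data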
GC-B act: GC-B (human) receptor activation. P20594. HEK293-GC-B cells, CNP EC30, cGMP TR-FRET; 0% at EC30 CNP, 100% saturating CNP. activation, % at 10 µM. 370,000 compounds, 0.11% hits;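 active = activation at 10 µM reaching about 35% in either raw or pattern-adjusted values, limit read from the data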
Target sequence (P20594 whole entry, looked up): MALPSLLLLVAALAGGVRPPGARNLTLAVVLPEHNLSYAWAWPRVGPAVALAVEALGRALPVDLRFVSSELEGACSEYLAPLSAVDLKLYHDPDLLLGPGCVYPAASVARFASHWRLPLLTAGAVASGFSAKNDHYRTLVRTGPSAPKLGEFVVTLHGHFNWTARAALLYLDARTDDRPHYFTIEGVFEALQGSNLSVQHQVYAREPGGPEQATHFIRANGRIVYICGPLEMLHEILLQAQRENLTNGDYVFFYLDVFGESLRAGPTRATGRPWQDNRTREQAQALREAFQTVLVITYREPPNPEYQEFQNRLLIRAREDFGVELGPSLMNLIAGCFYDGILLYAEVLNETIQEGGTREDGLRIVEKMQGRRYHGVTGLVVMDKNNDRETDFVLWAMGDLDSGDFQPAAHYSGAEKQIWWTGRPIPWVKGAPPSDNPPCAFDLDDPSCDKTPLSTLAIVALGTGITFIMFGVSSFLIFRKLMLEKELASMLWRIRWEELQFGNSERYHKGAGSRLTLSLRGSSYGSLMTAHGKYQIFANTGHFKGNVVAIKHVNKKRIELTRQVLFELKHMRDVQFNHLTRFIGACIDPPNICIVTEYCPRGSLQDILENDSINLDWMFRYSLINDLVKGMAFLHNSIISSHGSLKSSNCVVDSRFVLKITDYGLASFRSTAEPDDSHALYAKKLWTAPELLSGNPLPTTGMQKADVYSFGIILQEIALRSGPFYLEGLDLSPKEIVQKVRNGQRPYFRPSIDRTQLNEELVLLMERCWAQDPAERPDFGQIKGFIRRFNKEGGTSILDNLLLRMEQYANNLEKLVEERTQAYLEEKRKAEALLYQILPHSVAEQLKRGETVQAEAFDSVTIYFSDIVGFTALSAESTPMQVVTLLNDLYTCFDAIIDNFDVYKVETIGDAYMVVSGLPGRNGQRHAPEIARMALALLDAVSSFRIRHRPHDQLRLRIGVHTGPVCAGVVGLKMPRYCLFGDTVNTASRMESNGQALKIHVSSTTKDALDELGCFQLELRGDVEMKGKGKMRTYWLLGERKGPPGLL
MsrA inh: inhibits bovine methionine sulfoxide reductase A. inhibition, % at 15.5 µM. purified bovine MsrA, absorbance read-out. 360,000 compounds, 0.75% hits; in the data active = inhibition above about 4.5%
MsrA act: activators of bovine methionine sulfoxide reductase A; purified bovine MsrA, absorbance read-out; activation, % at 10.6 µM; 360,000 compounds, 0.3% hits; AID 602163; in the data active = activation above about 7.5%
NPR1 activator: GC-A (human) enzyme activation; P16066; HEK293 GC-A cells, cGMP TR-FRET, EC30 ANP; 0% at EC30 ANP, 100% saturating ANP; activation, % at 10 µM; 370,000 compounds, 0.14% hits; AID 1671463; in the data active = activation above about 40%
OPRM1 ag: counter-screen for mouse HTR2A agonists: human mu opioid receptor agonists | shares compounds with m5-HT2A agonist | 2,300 compounds, 5.3% hits | U2OS OPRM1 beta-arrestin PathHunter, luminescence; DMSO 0%, DAMGO 9.3 µM 100% | activation, % at 9.3 µM;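 active = mean activation above the mean of DMSO-only wells plus 3 SD, cut at about 0.5% in these data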
HTR2A ag conf: confirmation of mouse HTR2A serotonin receptor agonists | activation, % at 7.6 µM | CHO-K1 PathHunter beta-arrestin recruitment, luminescence; DMSO 0%, 30 µM serotonin 100% | 2,300 compounds, 19% hits | shares compounds with m5-HT2A agonist;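 active = mean activation across triplicates above the hit threshold derived in the original primary screen, cut at about 15% in these data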
Of the large screens only hits and unclear results are named; the others gave an inactive call (follow-up assays come after a bar, where shown); ! = not confirmed by another sample.

N/C(=N\C(=O)OCc1ccccc1)N(Cc1ccccc1)C(C#CC1=CCCCC1)Cc1ccccc1 (stereo not given)	none (no result: m5-HT2A agonist, MsrA inh, MsrA act)
CCc1nnc(NC(=O)CCC(=O)N2CCN(Cc3ccccc3)CC2)s1	m5-HT2A agonist 16 | OPRM1 ag inactive | HTR2A ag conf inactive
CCOc1ccccc1C(=O)N1CCC(Oc2cccnc2)CC1	none (no result: m5-HT2A agonist, MsrA inh, MsrA act)
C(=C\c1ccccc1)/CN1CCN(C(CCc2ccccc2)c2nnnn2-c2ccc3c(c2)OCCO3)CC1 (stereo not given)	none
COc1ccc(NS(=O)(=O)c2cn(C)cn2)cc1	none
Cc1onc(-c2c(Cl)cccc2Cl)c1C(=O)N1CCOCC1	m5-HT2A agonist 17 | OPRM1 ag inactive | HTR2A ag conf inactive
Cc1cccc(C)c1OCc1cc(C(=O)N2CCCC2c2nonc2C)no1 (stereo not given)	m5-HT2A agonist 14.4 | OPRM1 ag inactive | HTR2A ag conf inactive
Cc1nnc(SCC(=O)N(C)c2c(N)n(Cc3ccccc3)c(=O)[nH]c2=O)n1Cc1ccccc1	m5-HT2A agonist 29 | OPRM1 ag inactive | HTR2A ag conf inactive
O=S(=O)(NOCc1ccc(Cl)cc1)c1ccc(Cl)cc1	m5-HT2A agonist 15 | OPRM1 ag inactive | HTR2A ag conf inactive
CC(C)C[C@H](NC1(C(=O)NC2CCCCC2)CCC1)C(=O)NCC(c1ccccc1)c1ccccc1	none (no result: m5-HT2A agonist, MsrA inh, MsrA act)
O=C(Nc1nc2ccccc2s1)c1ccc(F)cc1	m5-HT2A agonist 53 | OPRM1 ag inactive | HTR2A ag conf inactive
Cn1c(SCc2ccccc2)nc(C(F)(F)F)cc1=O	none
O=C(c1cnc2n(c1=O)CCS2)N1CCN(c2ccc(Cl)c(Cl)c2)CC1	m5-HT2A agonist 20 (no result: GC-B act, MsrA inh, NPR1 activator) | OPRM1 ag inactive | HTR2A ag conf inactive
O=C(Nc1ccccc1)Nc1nnc(SCc2ccc(Cl)cc2)s1	m5-HT2A agonist 17.4 | OPRM1 ag inactive | HTR2A ag conf inactive
CC(C)OP(=O)(OC(C)C)C(NC(=O)c1ccccc1)C(N)=O (stereo not given)	none
c1ccc(CCN=C2CCCc3c2[nH]c2ccccc32)cc1	m5-HT2A agonist 15 | OPRM1 ag inactive | HTR2A ag conf 28
Cn1c(NCc2ccccc2Cl)nc2ccccc21	m5-HT2A agonist 19.8 | OPRM1 ag inactive | HTR2A ag conf inactive
O=C1CC(C(=O)Nc2ccc(Br)cc2)S/C(=N\N=C\c2ccco2)N1 (stereo not given)	none
CCCn1nc(C(=O)Nc2nc(-c3ccccn3)cs2)c2ccccc2c1=O	m5-HT2A agonist 23 | OPRM1 ag inactive | HTR2A ag conf inactive
OCCNc1nc(Nc2ccccc2C(F)(F)F)nc(N2CCCC2)n1	m5-HT2A agonist 16.8 | OPRM1 ag inactive | HTR2A ag conf inactive
CN(CC(=O)Nc1cccc(F)c1)C(=O)CCc1nc2sc3c(c2c(=O)[nH]1)CCCC3	none
O=[N+]([O-])c1ccc(OCC(O)CN2CCN(c3ccccc3F)CC2)cc1 (stereo not given)	m5-HT2A agonist 20 | OPRM1 ag inactive | HTR2A ag conf 46
CN(C)c1ccc(Cn2c(=O)n(Cc3ccc(C(=O)NCC4COC4)cc3)c(=O)c3ccccc32)cc1	none (no result: m5-HT2A agonist, MsrA inh, MsrA act)
COc1ccccc1NC(=O)COC(=O)Cc1c[nH]c2ccccc12	m5-HT2A agonist 15 | OPRM1 ag inactive | HTR2A ag conf inactive
Cc1ccc(CN2CCCCC(NC(=O)c3c(F)cccc3F)C2=O)cc1 (stereo not given)	none (no result: m5-HT2A agonist, MsrA inh, MsrA act)
Cc1ccccc1CN1CCN(C(=O)c2ccco2)CC1	m5-HT2A agonist 25.3 | OPRM1 ag inactive | HTR2A ag conf 85.0
C[C@H]1[C@@H](N(C)Cc2ccccc2)CC[C@@]23CCCN2C(=O)CCC[C@@H]13	none (no result: m5-HT2A agonist, MsrA inh, MsrA act)
Cc1cc(-c2ccccc2)c2c(n1)sc1c(O)cc(=O)[nH]c12	none (no result: m5-HT2A agonist, MsrA act)
CCN1CCN(C(=S)Nc2cccc([N+](=O)[O-])c2)CC1	m5-HT2A agonist 26 | OPRM1 ag inactive | HTR2A ag conf inactive
c1ccc(Cn2cc(CCOCc3ccccn3)c3ccccc32)cc1	none (no result: m5-HT2A agonist, MsrA act)
CCN(CCNC(=O)C1CCCN(S(=O)(=O)c2cnc[nH]2)C1)c1ccccc1 (stereo not given)	none
O=C(N[C@@H](Cc1cccnc1)C(=O)N1CCC[C@H]1C(=O)NCCc1ccccc1Cl)C1CCCC1	none (no result: m5-HT2A agonist, MsrA act)
O=C(NCC(c1ccccc1)c1ccccc1)[C@H](Cc1ccccc1)NC1(C(=O)NC2CCCCC2)CCC1	none (no result: m5-HT2A agonist, MsrA inh, MsrA act)
Cc1cc(C)c2nc(NNC(=O)c3ccc(S(=O)(=O)N4CC(C)CC(C)C4)cc3)sc2c1 (stereo not given)	m5-HT2A agonist 62 | OPRM1 ag inactive | HTR2A ag conf inactive
CN(C)S(=O)(=O)N1CCC(Oc2cccc(C(=O)NC3CCCCCC3)c2)CC1	none
COC(=O)CC/C(O)=C1\C(=O)CC(C)(C)CC1=Nc1ccccc1OC	none
CCOC(=O)C1CCN(Cc2cnc(NC(=O)OC)s2)CC1	m5-HT2A agonist 16 | OPRM1 ag inactive | HTR2A ag conf 23
CCOC(=O)c1cnc2c(ccc3ccccc32)c1Cl	none
CC(=O)CC[C@@H]1CC[C@]2(CCCN(S(C)(=O)=O)C2)O1	none (no result: m5-HT2A agonist, MsrA inh, MsrA act)
Cc1ccc(-n2nc3c(=O)n(CCCC(=O)NCCN4CCN(C)CC4)nc(C)c3c2C)cc1	m5-HT2A agonist 21.4 | OPRM1 ag inactive | HTR2A ag conf inactive
O=C(Nc1ccc(Cl)cc1)Nc1nc(-c2sccc2Br)cs1	none
COc1ccccc1/C=C/C=C1N=C(/C=C/c2ccc(Cl)cc2)OC/1=O	none
CCCCC(=O)N[C@H]1CC[C@@]23CCCN2C(=O)CCC[C@H]3[C@H]1C	none (no result: m5-HT2A agonist, MsrA inh, MsrA act)
O=C(CCN1N=C(c2ccccc2)CCC1=O)NC1CCCC1	m5-HT2A agonist 19 | OPRM1 ag inactive | HTR2A ag conf inactive
Cc1ccc(CN2CCN(C(=O)c3ccco3)CC2)cc1	m5-HT2A agonist 42.8 | OPRM1 ag inactive | HTR2A ag conf 120.7
Cc1cccc(C)c1-n1nnnc1C1(C)Cn2nccc2C(=O)N1Cc1ccc(F)cc1 (stereo not given)	none (no result: m5-HT2A agonist, MsrA inh, MsrA act)
C[C@@H]1COc2cc(Br)ccc2S(=O)(=O)N1Cc1cn(Cc2ccc(C(F)(F)F)cc2)nn1	none (no result: m5-HT2A agonist, MsrA inh, MsrA act)
